Bioassay records (PubChem BioAssay)
Sampled rows, rich in hits. Any-hit rate of the full collection: about 8.9%.
ALDH1A1 inh = qHTS Assay for Inhibitors of Aldehyde Dehydrogenase 1 (ALDH1A1) | AID 1030, 2008 | Potency, µM (top dose mostly 75.3 µM), for inactives: at the highest dose activity, negative = inhibition, most hits filed as inhibitors | Aldehyde dehydrogenase 1A1 (Homo sapiens), P00352 | hit rate 7.3% among 220,000 | Purified ALDH1A1, NADH fluorescence, propionaldehyde substrate; active = well fitted inhibition curve with a large enough effect, not every such curve was filed as active; inconclusive = small, poorly fitted or top-dose-only effect, or another doubt; inactive = no such curve, though single readings can be large or run the other way;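 note: potency is the fitted concentration of half-maximal effect; plate controls were no enzyme wells and a reference inhibitor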
IMPase inh = qHTS Assay for Identifying the Cell-Membrane Permeable IMPase Inhibitors; CHO-M1 cells, IP1 accumulation, HTRF TR-FRET ratio; inhibition (IP1 accumulation), % at 46.1 µM; 120,000 tested, under 10 active; active = well fitted curve in the direction sought with a large enough effect in the signal ratio, not every such curve was filed as active; inconclusive = small, poorly fitted or top-dose-only effect, or a change in a side signal; inactive = no such curve, though single readings can be large or run the other way; the % refers to the signal ratio;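 note: cells stimulated with carbachol in lithium chloride buffer; plate controls were DMSO basal wells for no effect and reference inhibitor wells for full effect; higher means more IMPase inhibition seen as more IP1 and lower FRET ratio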
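Measured: the HTRF emission ratio (665/620 nm) plus the 620 nm donor channel, each fitted to the Hill equation to give AC50. Cells were CHO-M1 given compounds up to 46 uM and a 30 min carbachol stimulation at 37C.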
NPSR antag = qHTS Assay for Antagonists of the Neuropeptide S Receptor: cAMP Signal Transduction | hit rate 1% among 220,000 | Potency, µM (highest dose often 38.3 µM), for the others: at the top dose activity change, negative = inhibition, most hits filed as inhibitors | CHO-NPSR cells, cAMP TR-FRET, antagonist mode | Q6W5P4; note: potency is the fitted concentration of half-maximal effect; nearly all actives have a fitted effect of over 50% in size
12-hLO inh = qHTS Assay for Inhibitors of 12-hLO (12-human lipoxygenase) | Polyunsaturated fatty acid lipoxygenase ALOX12 (Homo sapiens), P18054 | purified 12-hLO, xylenol orange hydroperoxide absorbance | Potency, µM (doses to about 57.1 µM), inactives show at the highest dose activity change, negative = inhibition, hits mostly inhibitors | hit rate 0.12% among 150,000 | AID 1452, 2008; note: potency is the fitted concentration of half-maximal effect; nearly all actives have a fitted effect of over 55% in size
Target sequence (P18054 whole entry, looked up): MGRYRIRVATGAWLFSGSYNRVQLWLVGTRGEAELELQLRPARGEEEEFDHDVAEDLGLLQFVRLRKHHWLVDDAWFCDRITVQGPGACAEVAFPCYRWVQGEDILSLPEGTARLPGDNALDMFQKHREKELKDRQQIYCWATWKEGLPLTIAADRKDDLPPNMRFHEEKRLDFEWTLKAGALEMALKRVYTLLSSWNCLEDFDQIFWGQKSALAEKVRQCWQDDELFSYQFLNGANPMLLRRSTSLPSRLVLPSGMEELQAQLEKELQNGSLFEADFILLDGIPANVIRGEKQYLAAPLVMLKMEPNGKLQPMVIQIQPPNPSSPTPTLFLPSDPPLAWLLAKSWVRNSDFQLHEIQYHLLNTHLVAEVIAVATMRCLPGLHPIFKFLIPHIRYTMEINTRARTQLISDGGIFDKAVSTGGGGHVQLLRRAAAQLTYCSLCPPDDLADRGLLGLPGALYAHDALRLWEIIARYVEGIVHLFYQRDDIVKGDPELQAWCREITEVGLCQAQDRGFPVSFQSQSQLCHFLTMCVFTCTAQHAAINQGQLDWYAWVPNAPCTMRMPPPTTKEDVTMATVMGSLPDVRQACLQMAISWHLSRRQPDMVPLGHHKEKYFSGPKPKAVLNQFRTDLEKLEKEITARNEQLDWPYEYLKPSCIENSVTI
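Xylenol orange chromogenic assay: hydroperoxide from 12hLO oxidises Fe(II), giving red-shifted Fe(III)-XO absorbance. Conditions: 150 nM enzyme, 40 uM arachidonic acid, 25 mM Hepes pH 7.0, 0.01% Triton X-100, 30 min, room temperature.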
HPGD block = qHTS Assay for Inhibitors of HPGD (15-Hydroxyprostaglandin Dehydrogenase); purified HPGD, NADH fluorescence kinetic, PGE2 substrate; AID 894, 2007; Potency, µM, for the others: top-dose activity change, negative = inhibition, actives largely listed as inhibitors; 15-hydroxyprostaglandin dehydrogenase [NAD(+)] (Homo sapiens), P15428; hit rate 4.3% among 150,000; active = well fitted inhibition curve with a large enough effect, not every such curve was filed as active; inconclusive = small, poorly fitted or top-dose-only effect, or another doubt; inactive = no such curve, though single readings can be large or run the other way; note: potency is the fitted concentration of half-maximal effect
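NADH formation kinetics: reaction with 30 uM PGE2 and 1 mM NAD+ (final), 20 nM enzyme, Tris-HCl pH 8 with Tween 20, after 15 min compound preincubation at room temperature. Fluorescence change, last versus first of five reads.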
IMPase Li inh = qHTS Assay for Identifying the Cell-Membrane Permeable IMPase Inhibitors: Potentiation with Lithium; Potency, µM (top dose mostly 59.4 µM), without a hit: at the highest dose activity, negative = IMPase inhibition, hits mostly inhibitors; CHO-M1 cells, IP1 TR-FRET (IP-One), carbachol + lithium; hit rate 0.35% among 210,000;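 note: IP1 builds up when IMPase is blocked and the TR-FRET signal falls; potency is the fitted concentration of half-maximal effect; plate controls were basal vehicle for no effect and high inhibitor control for full effect; nearly all actives have a fitted effect of over 50% in size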
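Lithium-sensitised IP1 accumulation assay; M1-expressing CHO cells treated 30 min at 37C with compound. Competitive antibody detection by time-resolved FRET followed a 10 min room-temperature lysis step.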
Numbers without * were called inactive; ? = inconclusive; / = not tested or not shown; [ ] = remark or other dose. Unless noted, calls come from the whole dose curve; as a rule, active = well fitted curve in the direction sought with a large enough effect; inconclusive = small, poorly fitted or top-dose-only effect, or another doubt; inactive = no such curve, though single readings can be large; an effect the other way counts as inactive or inconclusive. Unless noted, % is set by controls: 0 for no effect and ±100 for the full control effect.

SMILES	ALDH1A1 inh	IMPase inh	NPSR antag	12-hLO inh	HPGD block	IMPase Li inh
COc1ccc(C(=S)N2CCOCC2)cc1OC(=O)c1cccc([N+](=O)[O-])c1	0%	/	2%	/	/	0%
COc1ccc(S(=O)(=O)N(C)c2ccc(C(=O)NC3CCCC3)cc2)cc1	-8%	/	-18%	/	/	12%
CCOC(=O)CSc1nc2c(sc(=S)n2Cc2ccco2)c(=O)n1-c1ccc(F)cc1	-15%	15	?	-5%	-16%	7%[38.3 µM]
Cc1nn(-c2ccc(F)cc2)c2sc(C(=O)N3CCCCCC3)cc12	35µM*	-3	?	-6%	16µM*	40%[38.3 µM]
CCCCOc1ncnc2c1[nH]c1ccccc12	?	0	-5%[46.1 µM]	6%	?	17%[38.3 µM]
COc1ccc(CN(CC2CCC(C(=O)O)CC2)C(=S)Nc2cc(C)ccc2C)cc1 (centres undefined)	3.5µM*	/	-39%	/	/	-11%
CCOC(=O)N1CCN(C(=O)c2ccc(CNS(=O)(=O)c3ccc(C)cc3)cc2)CC1	0%	5	?	-4%	-5%	-35%[38.3 µM]
O=C(Nc1ccc(Cl)c(Cl)c1)N1CC=CCC1	6%	1	?	-4%	?	0%[38.3 µM]
S=C(Nc1ccc2c(c1)OCO2)Nc1ccc2c(c1)OCO2	?	/	7%	-8%	-29%	-1%
CC(C)c1ccc(CN2CCN(C(=O)CCl)CC2)cc1	0.56µM*	/	-15%	/	/	5%
O=C(c1ccc(Br)s1)N1CCN(Cc2ccc3c(c2)OCO3)CC1	-8%	3	-19%[46.1 µM]	-16%	-1%	17%[38.3 µM]
COc1cc(/C=N/NC(=O)c2ccc(CN(C)S(=O)(=O)c3ccc(C)cc3)cc2)ccc1O	6%	/	-19%	/	/	12%
Cc1ccc(N2CN=c3s/c(=C\c4cccnc4)c(=O)n3C2)cc1	17%	-4	0%[46.1 µM]	0%	-21%	-11%[38.3 µM]
COc1ccc(NC(=O)Nc2sc(NS(=O)(=O)c3ccccc3)nc2C)cc1	8.9µM*	/	-2%	/	/	23%
COc1cccc(NC(=O)C2CC(=O)n3cnnc3S2)c1 (centres undefined)	0.71µM*	0	8%[46.1 µM]	-12%	16µM*	-11%[38.3 µM]
COc1cccc(-n2nnc3c(=O)n(CC(=O)N4CCC(C)CC4)cnc32)c1	-12%	-7	5%	-5%	?	9%
CC(=O)c1ccc(NC(=O)CCNS(=O)(=O)c2cccc3nonc23)cc1	?	-11	-2%[46.1 µM]	-3%	-10%	23%[38.3 µM]
CCCCc1nnc(NC(=O)C(=O)OCC)s1	?	/	9%	/	/	-5%
CC1CCC/C(=C\Nc2ccc(O)cc2)C1=O (centres undefined)	8.9µM*	18	-4%[46.1 µM]	?	?	29%[38.3 µM]
C=CCN1C(=O)C(Cc2ccc(OC)cc2)S/C1=N\N=C\c1cccs1 (centres undefined)	3%	5	-29%[46.1 µM]	-5%	-12%	29%[38.3 µM]
C=CCN(CC(=O)NCc1ccc(OC)cc1)C(=O)c1csnn1	-6%	-5	6%[46.1 µM]	-1%	-10%	25%[38.3 µM]
CCN(CC)S(=O)(=O)c1ccc(NCC2COc3ccccc3O2)c([N+](=O)[O-])c1 (centres undefined)	-4%	9	-23%	-4%	-16%	19%
S=c1[nH]nc(COc2ccccc2)n1/N=C/c1ccc(Br)s1	?	3	-17%[46.1 µM]	-28%	10µM*	12%[38.3 µM]
O=C(Oc1ccccc1)N1CCC2(CCCN(c3ccncc3)C2)CC1	-8%	/	/	0%	-10%	23%
COc1ccc(NC(=O)CSc2c3c(nc4ccccc24)CCC3)c(OC)c1	8%	/	20%	-1%	-2%	3%
SMILES	ALDH1A1 inh	IMPase inh	NPSR antag	12-hLO inh	HPGD block	IMPase Li inh
COc1ccc(Cn2nnnc2C(c2ccccc2)N2CCN(C3CCCC3)CC2)cc1 (centres undefined)	8.9µM*	1	?	-5%	-9%	11%[38.3 µM]
Cc1nn(C)cc1C(C)NCc1c(C(=O)N2CCCCCCC2)nc2ccc(Cl)cn12 (centres undefined)	3.2µM*	/	-3%	/	/	7%
CCOc1ccc(NC(=O)CS(=O)CC(=O)NC2CCCc3ccccc32)cc1 (centres undefined)	6.3µM*	7	-16%[46.1 µM]	-9%	-6%	-11%[38.3 µM]
O=C(CC(C(=O)O)c1ccccc1)Nc1ccccc1 (centres undefined)	14%	/	12%	7%	-5%	-2%
O=C(Nc1nc(-c2ccccn2)cs1)c1ccccc1-n1cnnn1	10µM*	/	-4%	/	/	/
CCOC(=O)c1c(NC(=O)CN2CCOCC2)sc2c1CC(C)(C)OC2	14µM*	0	6%[7.67 µM]	-5%	-16%	2%[38.3 µM]
Nc1nonc1C(=O)NCCN=Cc1cc(Cc2ccccc2)cc(Br)c1O	-11%	-1	?	?	16µM*	1%[38.3 µM]
CC(C)Cc1c2c([nH]c(=S)c1C#N)CCCC2	-8%	/	-20%	1%	22µM*	?
CCn1c(SCc2ccccc2Cl)nc2nc3c(cc2c1=O)CCCC3	16µM*	/	-26%	-5%	-13%	25%
O=C(CCCn1c(=O)[nH]c2cc(Cl)ccc2c1=O)NC1CCCCCCC1	9%	-6	-19%[46.1 µM]	7%	-6%	4%[38.3 µM]
Cc1ccc(N2C(=O)[C@@H]3[C@H](C2=O)[C@H]2C=C(C(=O)c4ccccc4)C=CN2[C@@H]3C(=O)c2ccc(Cl)cc2)cc1	25µM*	/	-7%	0%	40µM*	-11%
CCOC(=O)c1c(NC(=S)Nc2ccccc2)sc(C)c1C	25µM*	1	-42%	-1%	22µM*	?
CCOC(=O)c1sc(NC(=O)CCN2CCCCCC2)c(C(=O)OCC)c1C	2.5µM*	/	-10%	/	/	14%
O=C(NCc1ccco1)c1nc2c(nnn2Cc2ccccc2Cl)c(=O)[nH]1	-1%	-3	-14%[46.1 µM]	-1%	14µM*	1%
O=[N+]([O-])c1ccc(O)c(Nc2ncnc3ccc(Br)cc23)c1	?	/	-34%	/	/	13%
O=C(CCSCc1ccc(Cl)cc1)NC1CCCC1	-1%	23	-15%[46.1 µM]	-3%	18µM*	3%
Cc1sc(NC(=O)Nc2ccccc2)c(C(N)=O)c1C	13µM*	/	22%	/	/	9%
CN(C(=O)COc1ccc(S(=O)(=O)N2CCOCC2)cc1[N+](=O)[O-])C1CCS(=O)(=O)C1 (centres undefined)	13µM*	/	-16%	/	/	/
O=C(COc1ccc2oc3c(c2c1)CCCC3)Nc1ccc(Br)cc1	/	1	/	/	/	/
